# Measured values taken from PubChem BioAssay (NCATS).
# Records with an inconclusive call do not appear. Where a call stands in place of a potency, no number is given. Activity calls are given as the source filed them. Calls follow the shape of the dose curve; as a rule, active = well fitted inhibition curve with a large enough effect; inconclusive = small, poorly fitted or top-dose-only effect; inactive = flat fitted curve, though single readings scatter.
# Columns and labels:
# Assay in all cases: qHTS profiling for inhibitors of Plasmodium falciparum proliferation (AID 504749); also: nearly all actives have a fitted effect of over 60% in size
# Conditions in all cases: P. falciparum in erythrocytes, SYBR Green DNA, 72 h; series mostly up to 28.7 µM
# [1] = test system: 3D7
# In short: (§1)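 Each compound contacts P. falciparum-infected red blood cells for 72 h at 37 C; lysis buffer (Tris, EDTA, saponin, Triton X, SYBR Green I) is added and fluorescence measured next morning; values normalized to controls.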
# [2] = test system: 7G8
# In short: as §1
# [3] = test system: AA1029
# In short: as §1
# [4] = test system: AS120
# In short: as §1
# [5] = test system: ATS189
# In short: as §1
# [6] = test system: ATS95
# In short: as §1
# [7] = test system: C2A
# In short: as §1
# [8] = test system: CP185
# In short: as §1
# [9] = test system: CP191
# In short: as §1
# [10] = test system: CP192
# In short: as §1
# Potency is read from the fitted curve at half-maximal effect.
Compound,Potency [1],Potency [2],Potency [3],Potency [4],Potency [5],Potency [6],Potency [7],Potency [8],Potency [9],Potency [10]
Cc1ncc(COP(=O)(O)O)c(CN)c1O,inactive,inactive,inactive,inactive,inactive,inactive,inactive,inactive,inactive,inactive
Cc1ncc(C[n+]2csc(CCOP(=O)(O)OP(=O)(O)O)c2C)c(N)n1,inactive,inactive,inactive,inactive,inactive,inactive,inactive,inactive,inactive,inactive
c1ccc2c(c1)OCC(CN1CCCCC1)O2 (stereo not given),inactive,inactive,inactive,inactive,inactive,inactive,inactive,inactive,inactive,inactive
CO/N=C(\C(=O)N[C@@H]1C(=O)N2C(C(=O)[O-])=C(C[n+]3cccc4c3CCC4)CS[C@H]12)c1csc(N)n1,inactive,inactive,inactive,inactive,inactive,inactive,inactive,inactive,inactive,inactive
CC1(C)S[C@@H]2[C@H](NC(=O)C3(N)CCCCC3)C(=O)N2[C@H]1C(=O)O,inactive,inactive,inactive,inactive,inactive,inactive,inactive,inactive,inactive,inactive
CC(/C=C/C=C(\C)C(=O)O[C@@H]1O[C@H](CO[C@@H]2O[C@H](CO)[C@@H](O)[C@H](O)[C@H]2O)[C@@H](O)[C@H](O)[C@H]1O)=C\C=C\C=C(C)\C=C\C=C(/C)C(=O)O[C@@H]1O[C@H](CO[C@@H]2O[C@H](CO)[C@@H](O)[C@H](O)[C@H]2O)[C@@H](O)[C@H](O)[C@H]1O,inactive,inactive,inactive,inactive,inactive,inactive,inactive,inactive,inactive,inactive
CNC(=O)c1c(I)c(C(=O)NCC(=O)Nc2c(I)c(C(=O)O)c(I)c(C(=O)NCCO)c2I)c(I)c(N(C)C(C)=O)c1I,inactive,inactive,inactive,inactive,inactive,inactive,inactive,inactive,inactive,inactive
COc1cc(S(C)=O)ccc1-c1nc2ncccc2[nH]1 (stereo not given),inactive,inactive,inactive,inactive,inactive,inactive,inactive,inactive,inactive,inactive
CO[C@H]1C[C@@H]2CC[C@@H](C)[C@@](O)(O2)C(=O)C(=O)N2CCCC[C@H]2C(=O)O[C@H]([C@H](C)C[C@@H]2CC[C@@H](OC(=O)C(C)(CO)CO)[C@H](OC)C2)CC(=O)[C@H](C)/C=C(\C)[C@@H](O)[C@@H](OC)C(=O)[C@H](C)C[C@H](C)/C=C/C=C/C=C/1C,inactive,inactive,inactive,inactive,inactive,inactive,inactive,inactive,inactive,inactive
O=C(NCCNCC(O)COc1ccc(O)cc1)N1CCOCC1 (stereo not given),inactive,inactive,inactive,inactive,inactive,inactive,inactive,inactive,inactive,inactive
CCCCCCCCCCCC(=O)OCC(O)CO (stereo not given),inactive,inactive,inactive,inactive,inactive,inactive,inactive,inactive,inactive,inactive
O=C(O)Cc1nn(Cc2ccc(Br)cc2F)c(=O)c2ccccc12,inactive,inactive,inactive,inactive,inactive,inactive,inactive,inactive,inactive,inactive
CCCCCCCCCCCC(=O)N(CCO)CCO,inactive,inactive,inactive,inactive,inactive,inactive,inactive,inactive,inactive,inactive
O=C(CCCCCCCCCCCCC1CCCC1)Nc1ccc(S(=O)(=O)c2ccc(NC(=O)CCCCCCCCCCCCC3CCCC3)cc2)cc1,inactive,inactive,inactive,inactive,inactive,inactive,inactive,inactive,inactive,inactive
CC(C)O,inactive,inactive,inactive,inactive,inactive,inactive,inactive,inactive,inactive,inactive
CCCCO,inactive,inactive,inactive,inactive,inactive,inactive,inactive,inactive,inactive,inactive
CC12CCC(C[N+](C)(CCC[N+](C)(C)C)C1)C2(C)C (stereo not given),inactive,inactive,inactive,inactive,inactive,inactive,inactive,inactive,inactive,inactive
c1ccc2ccccc2c1,inactive,inactive,inactive,inactive,inactive,inactive,inactive,inactive,inactive,inactive
F[Si-2](F)(F)(F)(F)F,inactive,inactive,inactive,inactive,inactive,inactive,inactive,inactive,inactive,inactive
CC(=O)Oc1cccc2c1C(=O)c1c(OC(C)=O)cc(C(=O)O)cc1C2=O,inactive,inactive,inactive,inactive,inactive,inactive,inactive,inactive,inactive,inactive
CC(C)c1nc(N(C)S(C)(=O)=O)nc(-c2ccc(F)cc2)c1/C=C/C(O)CC(O)CC(=O)O (stereo not given),inactive,inactive,inactive,inactive,inactive,inactive,inactive,inactive,inactive,inactive
CCC(Cc1c(I)cc(I)c(O)c1I)C(=O)O (stereo not given),inactive,inactive,inactive,inactive,inactive,inactive,inactive,inactive,inactive,inactive

Compound,Potency [1],Potency [2],Potency [3],Potency [4],Potency [5],Potency [6],Potency [7],Potency [8],Potency [9],Potency [10]
Cc1ncc[nH]1,inactive,inactive,inactive,inactive,inactive,inactive,inactive,inactive,inactive,inactive
OC/C=C/c1ccccc1,inactive,inactive,inactive,inactive,inactive,inactive,inactive,inactive,inactive,inactive
ClC(Cl)Cl,inactive,inactive,inactive,inactive,inactive,inactive,inactive,inactive,inactive,inactive
CCCOC(=O)c1ccccc1O,inactive,inactive,inactive,inactive,inactive,inactive,inactive,inactive,inactive,inactive
CCCCCCCCCCCCCCCCCC(=O)OCC(C)O (stereo not given),inactive,inactive,inactive,inactive,inactive,inactive,inactive,inactive,inactive,inactive
CC(C)CCC[C@@H](C)[C@H]1CC[C@H]2[C@@H]3CC=C4C[C@@H](O)CC[C@]4(C)[C@H]3CC[C@]12C,inactive,inactive,inactive,inactive,inactive,inactive,inactive,inactive,inactive,inactive
COc1cc(C)c(/C=C/C(C)=C/C=C/C(C)=C/C(=O)O)c(C)c1C,inactive,inactive,inactive,inactive,inactive,inactive,inactive,inactive,inactive,inactive
O=C(O)C1=C(CSc2nnnn2CS(=O)(=O)O)CS[C@@H]2[C@H](NC(=O)[C@H](O)c3ccccc3)C(=O)N12,inactive,inactive,inactive,inactive,inactive,inactive,inactive,inactive,inactive,inactive
CCc1ccc(S(=O)(=O)O)cc1,inactive,inactive,inactive,inactive,inactive,inactive,inactive,inactive,inactive,inactive
CN(C)C=Nc1c(I)cc(I)c(CCC(=O)O)c1I,inactive,inactive,inactive,inactive,inactive,inactive,inactive,inactive,inactive,inactive
C=CCOc1ccc(CC(=O)O)cc1Cl,inactive,inactive,inactive,inactive,inactive,inactive,inactive,inactive,inactive,inactive
COc1ccc(/C=C/C(=O)OCCC(C)C)cc1,inactive,inactive,inactive,inactive,inactive,inactive,inactive,inactive,inactive,inactive
Cc1ccc(S(=O)(=O)NCl)cc1,inactive,inactive,inactive,inactive,inactive,inactive,inactive,inactive,inactive,inactive
Cc1ncc(C[n+]2csc(CCOP(=O)(O)O)c2C)c(N)n1,inactive,inactive,inactive,inactive,inactive,inactive,inactive,inactive,inactive,inactive
OC[C@H]1O[C@@H]2O[C@H]3[C@H](O)[C@@H](O)[C@@H](O[C@H]4[C@H](O)[C@@H](O)[C@@H](O[C@H]5[C@H](O)[C@@H](O)[C@@H](O[C@H]6[C@H](O)[C@@H](O)[C@@H](O[C@H]7[C@H](O)[C@@H](O)[C@@H](O[C@H]1[C@H](O)[C@H]2O)O[C@@H]7CO)O[C@@H]6CO)O[C@@H]5CO)O[C@@H]4CO)O[C@@H]3CO,inactive,inactive,inactive,inactive,inactive,inactive,inactive,inactive,inactive,inactive
FCOC(C(F)(F)F)C(F)(F)F,inactive,inactive,inactive,inactive,inactive,inactive,inactive,inactive,inactive,inactive
NCC(O)CC(=O)O (stereo not given),inactive,inactive,inactive,inactive,inactive,inactive,inactive,inactive,inactive,inactive
CC1C(=O)CC2C3(C)CCC2(C(C)C(=O)O)C(=O)C13 (stereo not given),inactive,inactive,inactive,inactive,inactive,inactive,inactive,inactive,inactive,inactive
NC(=S)N=Nc1ccc(NN=C(N)N)cc1,12.6 µM (active),10 µM (active),12.6 µM (active),12.6 µM (active),10 µM (active),10 µM (active),5.62 µM (active),11.2 µM (active),4.47 µM (active),8.49 µM (active)
CN1C(=O)OC(C)(C)C1=O,inactive,inactive,inactive,inactive,inactive,inactive,inactive,inactive,inactive,inactive
CS(=O)(=O)OCC(O)C(O)COS(C)(=O)=O (stereo not given),inactive,inactive,inactive,inactive,inactive,inactive,inactive,inactive,inactive,inactive
